Experimental data reported in PubChem BioAssay (NCI).
This is part of a sample that, as a whole, favours compounds with a hit. Of some 83,000 tested, about 20% had one in any assay.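 The endpoint reported here, percent growth, reads 100 for growth as untreated, 0 for no net growth and -100 for all cells dead.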 The source made the active and inactive calls. The calls were made as follows: active = growth percent below 10; inactive = the rest.

Legend:
Assay in all cases: NCI-60 one-dose screen, 48 h (100 = growth as untreated, 0 = no growth, -100 = all killed)
Details in all cases: 10 µM unless noted
NCI-H23 lung = test system: NCI-H23 lung
NCI-H226 lung = test system: NCI-H226 lung
NCI-H322M lung = test system: NCI-H322M lung
HOP-62 NSCLC = test system: HOP-62 NSCLC
NCI-H460 lung = test system: NCI-H460 lung
HOP-92 NSCLC = test system: HOP-92 NSCLC
NCI-H522 lung = test system: NCI-H522 lung
A549/ATCC NSCLC = test system: A549/ATCC NSCLC
786-0 renal = test system: 786-0 renal
COLO 205 colon = test system: COLO 205 colon

Measured: growth

O=C(CNc1cccnc1)Nc1ccc(C(=O)/C=C/c2ccc(Cl)cc2)cc1
inactive: NCI-H23 lung 91.7% | NCI-H226 lung 86.4% | NCI-H322M lung 95.9% | HOP-62 NSCLC 107% | NCI-H460 lung 93.5% | HOP-92 NSCLC 90.7% | NCI-H522 lung 89.4% | A549/ATCC NSCLC 88.3% | 786-0 renal 105% | COLO 205 colon 106%

Nc1nccc(=S)[nH]1
inactive: NCI-H23 lung 92.7% | NCI-H226 lung 103% | NCI-H322M lung 101% | HOP-62 NSCLC 100% | NCI-H460 lung 107% | HOP-92 NSCLC 110% | NCI-H522 lung 63.2% | A549/ATCC NSCLC 74.3% | 786-0 renal 99.7% | COLO 205 colon 127%

O=C(Nc1cccc(-n2ccc3c(NC(=O)c4ccccc4)nccc32)c1)c1cc(N2CCOCC2)cc(C(F)(F)F)c1
inactive: NCI-H23 lung 19.8% | NCI-H226 lung 28.7% | NCI-H322M lung 30.8% | HOP-62 NSCLC 36.6% | HOP-92 NSCLC 29.3%
active: NCI-H460 lung -11% | NCI-H522 lung -47.5% | A549/ATCC NSCLC -8.84% | 786-0 renal -31.6% | COLO 205 colon -51.4%

O=C(O)c1ccc(-c2nn(-c3ccc(C(=O)O)cc3)cc2/C=N/Nc2c(F)c(F)cc(F)c2F)cc1
inactive: NCI-H23 lung 96% | NCI-H226 lung 103% | NCI-H322M lung 99.9% | HOP-62 NSCLC 99% | NCI-H460 lung 114% | HOP-92 NSCLC 115% | NCI-H522 lung 89.2% | A549/ATCC NSCLC 97.7% | 786-0 renal 112% | COLO 205 colon 111%

NS(=O)(=O)c1ccc(-n2nc(-c3ccc(Cl)cc3)ccc2=O)cc1
inactive: NCI-H23 lung 91.1% | NCI-H226 lung 103% | NCI-H322M lung 110% | HOP-62 NSCLC 94.3% | NCI-H460 lung 98% | HOP-92 NSCLC 90.9% | NCI-H522 lung 16% | A549/ATCC NSCLC 95.4% | 786-0 renal 92.9% | COLO 205 colon 113%

O=c1c2ccccc2sc2c(N3CCCC3)nc3ccccc3c12
inactive: NCI-H23 lung 88.7% | NCI-H226 lung 81.3% | NCI-H322M lung 110% | HOP-62 NSCLC 97.7% | NCI-H460 lung 96.7% | HOP-92 NSCLC 70.8% | NCI-H522 lung 100% | A549/ATCC NSCLC 103% | 786-0 renal 102% | COLO 205 colon 116%

C=CCOc1ccc(/C(Cl)=N/N=C(\Cl)c2cc(OC)c(OC)c(OC)c2)cc1
inactive: NCI-H23 lung 64.9% | NCI-H226 lung 81.8% | NCI-H322M lung 97.4% | HOP-62 NSCLC 79.7% | NCI-H460 lung 48% | HOP-92 NSCLC 65.1% | NCI-H522 lung 37.9% | A549/ATCC NSCLC 59.5% | 786-0 renal 98.1% | COLO 205 colon 72.2%

O=C(CSc1nnc(-c2cc3c([nH]c4ccccc43)c(-c3cccc(O)c3)n2)n1-c1ccccc1)c1ccccc1
inactive: NCI-H23 lung 80.2% | NCI-H226 lung 93.4% | NCI-H322M lung 89.7% | HOP-62 NSCLC 59.3% | NCI-H460 lung 65.3% | HOP-92 NSCLC 67.6% | NCI-H522 lung 23% | A549/ATCC NSCLC 69.9% | 786-0 renal 18.8% | COLO 205 colon 105%

Cc1cccc(NCS(=O)(=O)O)c1
inactive: NCI-H23 lung 99.5% | NCI-H226 lung 97.1% | NCI-H322M lung 106% | HOP-62 NSCLC 92.4% | NCI-H460 lung 105% | HOP-92 NSCLC 99.4% | NCI-H522 lung 90.9% | A549/ATCC NSCLC 75% | 786-0 renal 103% | COLO 205 colon 103%

COc1cc(-c2nc(N)n(CC(=O)Nc3ccc(/C(C)=N\O)cc3)n2)cc(OC)c1OC
inactive: NCI-H23 lung 95.8% | NCI-H226 lung 94.8% | NCI-H322M lung 94.2% | HOP-62 NSCLC 94.5% | NCI-H460 lung 106% | HOP-92 NSCLC 88.2% | NCI-H522 lung 60.8% | A549/ATCC NSCLC 74.2% | 786-0 renal 104% | COLO 205 colon 104%

O=C(CSc1nnc(-c2ccccc2)o1)Nc1ccc(C(=O)/C=C/c2ccccc2)cc1
inactive: NCI-H23 lung 77.6% | NCI-H226 lung 85.4% | NCI-H322M lung 71.1% | HOP-62 NSCLC 72.4% | NCI-H460 lung 48.4% | HOP-92 NSCLC 60.6% | NCI-H522 lung 65.2% | A549/ATCC NSCLC 60.3% | 786-0 renal 84.8% | COLO 205 colon 79.2%

CC(=O)Nc1ccc(OC(=O)c2ccccc2O)cc1
inactive: NCI-H23 lung 99.5% | NCI-H226 lung 106% | NCI-H322M lung 111% | HOP-62 NSCLC 99.8% | NCI-H460 lung 106% | HOP-92 NSCLC 85% | NCI-H522 lung 106% | A549/ATCC NSCLC 102% | 786-0 renal 107% | COLO 205 colon 108%

O=C1/C(=C/c2cccc3cnccc23)Cc2cc(F)ccc21
inactive: NCI-H23 lung 87.7% | NCI-H226 lung 73.8% | NCI-H322M lung 93.9% | HOP-62 NSCLC 65.1% | NCI-H460 lung 95.9% | HOP-92 NSCLC 75.3% | NCI-H522 lung 78.4% | A549/ATCC NSCLC 98.7% | 786-0 renal 97.4% | COLO 205 colon 81.8%

O=C(O)c1ccccc1C(=O)c1ccc(I)cc1
inactive: NCI-H23 lung 102% | NCI-H226 lung 101% | NCI-H322M lung 104% | HOP-62 NSCLC 88.7% | NCI-H460 lung 105% | HOP-92 NSCLC 78.3% | NCI-H522 lung 75.5% | A549/ATCC NSCLC 98.4% | 786-0 renal 99% | COLO 205 colon 103%

COc1cccc(-c2nc3sccn3c2-c2ccnc(NCCNC(=O)Nc3cccc(C(F)(F)F)c3)n2)c1
inactive: NCI-H23 lung 83.8% | NCI-H226 lung 94.9% | NCI-H322M lung 81.3% | HOP-62 NSCLC 98.9% | NCI-H460 lung 45.1% | HOP-92 NSCLC 92.4% | NCI-H522 lung 47.7% | A549/ATCC NSCLC 44.4% | 786-0 renal 65.6% | COLO 205 colon 57.6%

COc1cc(Nc2ncccc2C(=O)Nc2nc3ccc(F)cc3s2)cc(OC)c1OC
inactive: NCI-H23 lung 55.8% | NCI-H226 lung 57.2% | NCI-H322M lung 90.8% | HOP-62 NSCLC 40.9% | NCI-H460 lung 74.1% | HOP-92 NSCLC 45.1% | NCI-H522 lung 50.6% | A549/ATCC NSCLC 65.6% | 786-0 renal 22.9% | COLO 205 colon 118%

CC(=O)CC/C=C(\C)[C@H](O)[C@H](C)C(=O)O[C@H]1C[C@H](C)C=C2C=C[C@@]3(C)O[C@@H](O)CC(=O)[C@]3(C)[C@H]21
active: NCI-H23 lung -35.8% | NCI-H226 lung -50.5% | NCI-H322M lung -17.6% | HOP-62 NSCLC -31.8% | NCI-H460 lung -16.6% | HOP-92 NSCLC -32.5% | NCI-H522 lung -43.4% | A549/ATCC NSCLC -10.6% | 786-0 renal -49.7% | COLO 205 colon -45.6%

N#CC1=C(N)Oc2c(ccc3ccccc23)C1c1cc(=O)oc2ccc(Cl)cc12 (stereo not given)
active: NCI-H460 lung 8.96% | NCI-H522 lung 5.22% | COLO 205 colon -16.4%
inactive: NCI-H23 lung 32.9% | NCI-H226 lung 98.3% | NCI-H322M lung 44.2% | HOP-62 NSCLC 33.3% | HOP-92 NSCLC 87.5% | A549/ATCC NSCLC 26.6% | 786-0 renal 29.4%

COc1ccc(-c2nn(-c3ccc(NC(=O)Nc4ccc(Cl)c(Cl)c4)cc3)cc2-c2ccncc2)cc1Cl
inactive: NCI-H322M lung 47.2% | HOP-62 NSCLC 20.7% | A549/ATCC NSCLC 15%
active: NCI-H23 lung 6.03% | NCI-H226 lung 6.82% | NCI-H460 lung -21.1% | HOP-92 NSCLC -17% | NCI-H522 lung 0.622% | 786-0 renal 2.7% | COLO 205 colon -47.7%

CC(=S)Nc1ccccc1
inactive: NCI-H23 lung 95.7% | NCI-H226 lung 89.3% | NCI-H322M lung 104% | HOP-62 NSCLC 82.2% | NCI-H460 lung 97.3% | HOP-92 NSCLC 90.7% | NCI-H522 lung 88.2% | A549/ATCC NSCLC 79.6% | 786-0 renal 104% | COLO 205 colon 99.8%

CCOC(=O)c1[nH]c(-c2ccc(Cl)cc2)cc1-c1cccnc1
active: NCI-H460 lung 7.36% | NCI-H522 lung -1.79% | COLO 205 colon -15.5%
inactive: NCI-H23 lung 35.1% | NCI-H226 lung 68.4% | NCI-H322M lung 59.4% | HOP-62 NSCLC 10.5% | HOP-92 NSCLC 17% | A549/ATCC NSCLC 30.7% | 786-0 renal 24.5%

COc1ccc(-c2nn(-c3ccc(NC(=O)c4cc(C(F)(F)F)cc(C(F)(F)F)c4)cc3)cc2-c2ccncc2)cc1Cl
inactive: NCI-H23 lung 72.1% | NCI-H226 lung 91.1% | NCI-H322M lung 87.4% | HOP-62 NSCLC 67% | NCI-H460 lung 57.7% | HOP-92 NSCLC 48.7% | NCI-H522 lung 71.2% | A549/ATCC NSCLC 59.5% | 786-0 renal 44.1% | COLO 205 colon 85.6%

CC(C)(C)OC(=O)N1CC(Cn2cc(C(F)(F)F)c3c(Cl)ncnc32)C1
inactive: NCI-H226 lung 63.8% | NCI-H522 lung 39.9% | 786-0 renal 107% | COLO 205 colon 63.8%
active: NCI-H23 lung -68.9% | NCI-H322M lung -90.2% | HOP-62 NSCLC -83.7% | NCI-H460 lung -59% | HOP-92 NSCLC -64.5% | A549/ATCC NSCLC 5.78%

COC(=O)c1ccc2c(c1)Oc1ccc(Cl)cc1-c1cc(C)nn1-2
inactive: NCI-H23 lung 78.1% | NCI-H226 lung 37.4% | NCI-H322M lung 81.9% | HOP-62 NSCLC 37.6% | NCI-H460 lung 14% | HOP-92 NSCLC 61.1% | NCI-H522 lung 82.3% | A549/ATCC NSCLC 40.5% | 786-0 renal 69.5% | COLO 205 colon 69.6%

COc1ccc(/C(=C/c2cc(OC)c(OC)c(OC)c2)[N+](=O)[O-])cc1
inactive: NCI-H23 lung 24.1% | NCI-H322M lung 86.7% | HOP-62 NSCLC 68.3% | NCI-H460 lung 13% | A549/ATCC NSCLC 65.8%
active: NCI-H226 lung 3.77% | HOP-92 NSCLC -24.6% | NCI-H522 lung -37% | 786-0 renal -44.3% | COLO 205 colon -51.5%

NC(=O)C1=C[C@H]2[C@H]3C=C[C@@]2(O)C(=O)O[C@@H]3O1
inactive: NCI-H23 lung 67% | NCI-H226 lung 47.6% | NCI-H322M lung 93.8% | HOP-62 NSCLC 82.3% | NCI-H460 lung 99.2% | HOP-92 NSCLC 40.7% | NCI-H522 lung 63.3% | A549/ATCC NSCLC 80.7% | 786-0 renal 61.4% | COLO 205 colon 38.8%

O=C1OC(N(Cc2ccc(Cl)cc2)c2ccccc2)c2ccccc21 (stereo not given)
inactive: NCI-H23 lung 99.7% | NCI-H226 lung 92.9% | NCI-H322M lung 89.6% | HOP-62 NSCLC 88.9% | NCI-H460 lung 111% | HOP-92 NSCLC 100% | NCI-H522 lung 65.8% | A549/ATCC NSCLC 90.5% | 786-0 renal 91% | COLO 205 colon 104%
